Results reported in paper PMC10313831, “ssDNA accessibility of Rad51 is regulated by orchestrating multiple RPA dynamics”.

molecular target: RPA (Rfa1-Rfa2-Rfa3) (Saccharomyces cerevisiae, UniProt P22336;P26754;P26755 1-621;1-273;1-122); test: EMSA; 10 nM RPA, 150 mM KCl; 20 mM Tris-HCl pH 7.5, 150 mM KCl (15 mM in Supp. Fig. 1b), 1 mM DTT, 100 ug/mL BSA, 5 nM ssDNA, 30 C 10 min; 4% native gel in 0.2x TBE; high values mean tight binding; conditions: protein: recombinant; copies: 1;1;1; label: 5'-32P; ssDNA
Sequence (P22336 whole entry, chain 1 of 3): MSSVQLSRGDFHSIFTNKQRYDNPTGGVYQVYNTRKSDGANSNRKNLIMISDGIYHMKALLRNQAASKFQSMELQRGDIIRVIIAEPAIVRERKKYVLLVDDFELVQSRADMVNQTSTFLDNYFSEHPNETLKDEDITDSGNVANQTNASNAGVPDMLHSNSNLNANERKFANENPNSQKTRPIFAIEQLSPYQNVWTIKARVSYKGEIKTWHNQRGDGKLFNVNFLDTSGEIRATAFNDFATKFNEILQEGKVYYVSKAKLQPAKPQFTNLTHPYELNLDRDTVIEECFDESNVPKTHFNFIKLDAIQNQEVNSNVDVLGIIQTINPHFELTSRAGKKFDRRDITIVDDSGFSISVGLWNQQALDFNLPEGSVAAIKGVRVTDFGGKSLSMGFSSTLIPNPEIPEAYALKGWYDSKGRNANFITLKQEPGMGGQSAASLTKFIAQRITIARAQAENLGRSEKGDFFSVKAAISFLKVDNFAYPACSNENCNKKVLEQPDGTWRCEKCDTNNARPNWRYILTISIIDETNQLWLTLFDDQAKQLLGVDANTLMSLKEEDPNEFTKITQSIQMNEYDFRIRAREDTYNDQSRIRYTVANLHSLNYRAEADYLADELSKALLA
Sequence (P26754 whole entry, chain 2 of 3): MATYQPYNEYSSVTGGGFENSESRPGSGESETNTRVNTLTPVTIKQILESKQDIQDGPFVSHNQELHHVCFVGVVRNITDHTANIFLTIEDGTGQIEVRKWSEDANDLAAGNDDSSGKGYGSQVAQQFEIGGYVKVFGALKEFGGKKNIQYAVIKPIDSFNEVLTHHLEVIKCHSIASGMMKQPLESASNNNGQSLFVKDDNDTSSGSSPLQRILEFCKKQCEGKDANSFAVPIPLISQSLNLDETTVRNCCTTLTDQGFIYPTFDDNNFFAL
Sequence (P26755 whole entry, chain 3 of 3): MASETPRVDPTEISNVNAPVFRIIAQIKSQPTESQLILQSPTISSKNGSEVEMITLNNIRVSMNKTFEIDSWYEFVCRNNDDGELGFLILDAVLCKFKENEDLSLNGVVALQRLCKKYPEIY

Sequence | binding signal [% bound]
TTTTTTTTTTTTTTTTTT | 39.7
TTTTTTTTTTTTTT | 3.33 ± 2.59
TTTTTTTTTT | 1.24
